# Experimental data published in PubChem BioAssay (NCI).
# Values joined by “and” are separate entries in the source; they are usually repeats but may differ in a detail not shown here. Equal values may be shown once. About 83,000 compounds went through this panel and 20% of them were active in at least one assay; those are over-represented in the sample as a whole.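 96-well plates, one dose, 48 hours. Percent growth reported; active if below 10.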 A number with no mark means an inactive call. Active and inactive are the calls of the source.
# Test system: HL-60(TB) leukemia
# Assay: NCI-60 one-dose screen, 48 h (100 = growth as untreated, 0 = no growth, -100 = all killed)
# Conditions: 10 µM unless noted
row,SMILES,growth
1,c1ccc(NCc2ccc3c(c2)OCO3)cc1,94.6% and 96.1%
2,CCOP(C)(=O)/C(Cc1ccc(OC)c(OC)c1)=N\O (configuration not stated),98.1%
3,Cc1cc(OCc2ccc(C(F)(F)F)cc2)c2c(c1)C(=O)C=C(NCCN1CCCC1)C2=O,96.6%
4,CCCCCCOc1ccc(C2(Cl)c3ccccc3N(C)c3ccccc32)cc1,65.4%
5,COc1cc2nc(N3CCC[C@@H](NC4=CC(=O)c5ccccc5C4=O)C3)nc(N)c2cc1OC,-60.3% (active)
6,C=C1C(=O)O[C@H]2[C@H]1CC/C(COC(=O)/C=C\C(=O)NCc1ccc(Cn3c(=O)sn(-c4ccc(Cl)cc4)c3=O)cc1)=C\CC[C@@]1(C)O[C@@H]21,-52.5% (active)
7,O=C(c1ccncc1)c1c(Cc2ccccc2)ccc2ccccc12,88.1%
8,O=c1c(CNc2ccc(S(=O)(=O)Nc3nccs3)cc2)coc2ccccc12,89.6%
9,CC1(C)CC[C@]2(C(N)=O)CC[C@]3(C)C(=CC[C@@H]4[C@@]5(C)C/C(=C/c6ccncc6)C(=O)C(C)(C)[C@@H]5CC[C@]43C)[C@@H]2C1,-19.2% [100 µM] (active)
10,COc1ccc(-n2nc(C(=O)Nc3ccc(F)cc3)nc2-c2cc(OC)c(OC)c(OC)c2)cc1,91.5%
11,Cc1nn(-c2ccc(Cl)cc2)c(=O)n1CCn1cnc2ccccc21,102%
12,Nc1cc(-c2nc3sccn3c2-c2ccnc(NCCCNS(=O)(=O)c3ccc(F)cc3)n2)ccc1F,63.6%
13,N#CC1=C(N)Oc2ccc3ccccc3c2C1c1ccccc1 (configuration not stated),2.02% (active)
14,COc1ccc(NC(=O)c2cc3ccccc3nc2Nc2cc(OC)c(OC)c(OC)c2)cc1,67.3%
15,COC(=O)/C=C/c1cc(O)c2oc(-c3ccc(O)c(O)c3)c(C(=O)OC)c2c1,6.46% (active)
16,O=C1C=Cc2ccccc2/C1=C/c1nc(-c2ccccc2)oc1O,101%
17,NS(=O)(=O)c1ccc(CCN2C(=O)/C(=C\c3ccccc3)C=C2c2ccc(Cl)cc2)cc1,104%
18,NC(=O)c1cc(Cl)ccc1NC(=O)c1ccccc1-c1ccccc1,1.29% (active)
19,CCOC(=O)c1c(C)c2c(n1C)CSc1cc(C(=O)c3ccccc3)c(=O)[nH]c1-2,74.7% [100 µM]

row,SMILES,growth
1,Cn1cnc([N+](=O)[O-])c1Sc1nc(N)nc2nc[nH]c12,59.9%
2,CCn1c(SCC(=O)c2ccc(Br)cc2)nnc1-c1ccncc1,103%
3,COc1ccccc1P(c1ccccc1OC)c1ccccc1OC,101%
4,O=C(Nc1ccc(Cl)c(Cl)c1)Nc1ccccc1O,61.6%
5,O=C(Nc1ccccc1Cl)Oc1ccc(-c2ccccc2)cc1,97.4%
6,CCCCCCCCCCCCCCCCCCOc1ccccc1N,2.15% (active)
7,Cc1cc(-c2cc(C)c(N)cc2C)c(C)cc1N,90.2%
8,Nc1c(Br)cc(Br)cc1-c1n[nH]c(=O)[nH]c1=O,94.4%
9,Nc1cc(-c2cccc(OC(F)(F)F)c2)nc2ccc(N3CCCC3)cc12,-35.5% (active) and -28.5% (active) and -11.6% (active)
10,Nc1ccccc1SC(CC(=O)c1ccccc1)c1cccc([N+](=O)[O-])c1 (configuration not stated),96.8% and 88.5%
11,O=C1C(=O)c2ccccc2C(O)=C1CCCc1ccc(C2CCCCCC2)cc1,45.6%
12,Nc1ncnc2c1c(-c1ccc(Oc3ccccc3)cc1)nn2C[C@@H]1SSC[C@H]1O,-27.5% (active)
13,O=C(Nc1ccccc1)Nc1cccc(Oc2nnc(Cl)c3ccccc23)c1,12.1%
14,C=C1C(=O)O[C@H]2[C@H]1CC/C(COC(=O)CCSCCC(=O)OC/C1=C/CC[C@@]3(C)O[C@H]3[C@H]3OC(=O)C(=C)[C@@H]3CC1)=C\CC[C@@]1(C)O[C@@H]21,-58.2% (active)
15,Nc1ccccc1NC(=O)c1ccc(CCCC(=O)Nc2ccc(C3CC3N)cc2)cc1 (configuration not stated),24.6%
16,Cc1ccc(C=C2C(Cl)=C(Cl)C(Cl)=C2Cl)cc1,7.68% (active)
17,COc1c(B(O)O)cccc1-c1nc2c(F)cc3n[nH]c(C)c3c2c2c1CCCC2,6.65% (active)
18,O=C(N/N=C/c1ccc2c(c1)OCO2)c1ccncc1,115% and 225%
